In PMC4552634, “A New Set of Chemical Starting Points with Plasmodium falciparum Transmission-Blocking Potential for Antimalarial Drug Discovery” (PLoS ONE, 2015):
Like-named read-outs stand apart in the source and are kept apart here. About 3,200 (25%) of roughly 13,000 compounds showed an effect of 50% or more. The list shows a part of the results.

Tested on: P. falciparum stage V gametocytes
Set-up: BacTiter-Glo ATP luminescence viability of purified stage V gametocytes in 384-well plates, per cent inhibition versus DMSO
Conditions: 48 h, 5 µM, inhibitor

SMILES | % Inhibition [%] | % Inhibition (% Inhibition) [%]
O=c1cc(-c2cccc(C(F)(F)F)c2)nc(Nc2ccc(Cl)c(Cl)c2)[nH]1 [TCMDC-132206] | 43.99 | 
COc1ccc(-c2cccc(NC(=O)c3ccc(Cl)cc3)c2)cc1CN(C)CCN(C)C [TCMDC-132605] | -10.06 | 
O=C(C1CCN(C(c2ccccc2)c2ccc(Cl)c(Cl)c2)CC1)N1CC=CC1 (stereo not drawn) [TCMDC-135516] | -15.6 | 
COc1cc2nc(C)nc(Nc3ccc(Oc4ccccc4)cc3)c2cc1OC [TCMDC-131940] | 0.7535 | 
O=C(Cc1cccc(O)c1)Nc1ccc(-c2cccc(-c3nc4ccc(C(F)(F)F)cc4[nH]3)c2)cc1 [TCMDC-132176] | 0.6072 | 
COc1ccc(C2CC(=O)C3=C(C2)NC(C)=C(C(=O)OC(C)C)C3c2c(F)cccc2Cl)cc1OC (stereo not drawn) [TCMDC-124040] | 34.34 | 
O=C(c1cc(C(=O)NCc2ccc(Cl)cc2)c(=O)n(Cc2ccc(Cl)cc2)c1)c1cc(F)ccc1O [TCMDC-125145] | -12.34 | 
C[C@@H](COc1ccc(-c2ccccc2)cc1)CON1C(N)=NC(N)=NC1(C)C [TCMDC-124029] | 25.59 | 
COc1ccc(-n2ccnc2SCC(=O)Nc2cc(C(F)(F)F)ccc2Cl)c(OC)c1 [TCMDC-123822] | 7.482 | 
Cc1[nH]c(C)c(-c2csc3ccccc23)c(=O)c1Cl [TCMDC-136017] | 42.39 | 
Cc1cccc(NC(=O)Nc2cccc(-c3ccc(-c4nc5ccc(C(F)(F)F)cc5[nH]4)cc3)c2)c1 [TCMDC-133305] | 4.928 | 
Cc1cccc2nc(-c3ccc(-c4cccc(CNCC5CCCO5)c4)cc3)[nH]c12.O=C(O)C(F)(F)F (stereo not drawn) [TCMDC-133098] | -5.371 | 
Cc1ccc(CN=C(N)NC(=O)c2nc(Cl)c(NCc3ccc(Cl)cc3)nc2N)c(C)c1 [TCMDC-138938] | 26.05 | 
CCOc1ccc(C2CCN(CCCCNC(=O)c3ccc(NC(=O)c4ccc(Cl)cc4)cc3)CC2)c(Cl)c1 [TCMDC-138365] | 58.19 | 
Cc1ccc2c(C3=CCN(CCCCC4(C)C(=O)Nc5ccccc54)CC3)c(C)[nH]c2c1 (stereo not drawn) [TCMDC-141006] | -63.83 | 
CSc1nc2cc3c(cc2n1C(=O)c1ccc(C)cc1)OCCO3 [TCMDC-125385] | -23.6 | 
COc1ccc(Nc2ncc3c(-c4cccc(NC(=O)Cc5cccc(O)c5)c4)c[nH]c3n2)cc1OC [TCMDC-135247] | -20.67 | 

SMILES | % Inhibition [%] | % Inhibition (% Inhibition) [%]
COc1cc2nc(-c3ccccc3)nc(N3CCN(CC(=O)N4CCCC4)CC3)c2cc1OC [TCMDC-125097] | -15.61 | 
Cc1ccc(C2=NNC3(S2)C(=O)Nc2ccc(C)cc23)cc1 (stereo not drawn) [TCMDC-123866] | 44.96 | 
O=C(/C=C/c1ccc(Cl)c(Cl)c1)N1CCC(CN2CCC(c3c[nH]c4ccc(O)cc34)CC2)CC1 [TCMDC-139786] | 94.36 | 
CNS(=O)(=O)c1ccc2c(c1)nc(C1CCN(CC3CCC(NC(=O)/C=C/c4ccc(Cl)c(Cl)c4)CC3)CC1)n2C (stereo not drawn) [TCMDC-140374] | 8.841 | 
CCOc1ccc(-c2nonc2NC(=O)c2ccccc2F)cc1OCC [TCMDC-125206] | 57.11 | 
CC(C)(CNCc1cccc(Oc2cccc(C(F)(F)F)c2)c1)c1nc(-c2ccc(Cl)c(O)c2)c(-c2ccnc(N)n2)[nH]1 [TCMDC-141166] | 55.63 | 
COc1ccc2nc3cc(Cl)ccc3c(NCCCN3CCNCC3)c2c1 [TCMDC-137580] | 104.3 | 
Cc1cc(N[C@@H](Cc2ccccc2)C(=O)NCCc2ccccc2)nc(NCCc2ccc(F)cc2)n1 [TCMDC-134867] | 49.67 | 
NC(CC1CC(=O)N1CC(=O)O)C(=O)O (stereo not drawn) [TCMDC-139050] | 9.979 | 
O=C(NCCc1cccc(Cl)c1Cl)c1cnc(N2CCN(c3ccncc3)CC2)c(Cl)c1 [TCMDC-134597] | -18.32 | 
O=C(/C=C/c1ccc(Cl)c(Cl)c1)NCCCCCN1CCC(NC(=O)Nc2cccc(Cl)c2)CC1 [TCMDC-135711] | 59.36 | 
CC(C)(C)c1ccc(C(=O)N2CCC3(CC2)C(=O)N(CC(=O)NCC2CCCO2)CN3c2ccccc2)cc1 (stereo not drawn) [TCMDC-125172] | -58.74 | 
CN(C)c1ccc(-c2ccc(C(=O)NC3CCN(Cc4ccccc4F)CC3)s2)cc1 [TCMDC-134368] | -72.91 | 
Cc1cc(C(=O)CN2C(=O)NC3(CCCc4ccccc43)C2=O)c(C)n1Cc1ccc(F)cc1 (stereo not drawn) [TCMDC-125057] | -27.15 | 
O=C(NCCCCN1CCCC2c3ccc(O)cc3CCC21)c1ccc(-c2ccccc2)cc1 (stereo not drawn) [TCMDC-139083] |  | -83.61
CCN(c1ccccc1)S(=O)(=O)c1ccc(NC(=O)c2cc(-c3cc(C)ccc3O)n[nH]2)cc1 [TCMDC-124308] | 51.8 | 
